Source: PubChem BioAssay (Tox21)
Inconclusive results are not listed. More than one record can exist for a structure, and the calls need not agree. Activity calls are given as the source filed them. The call rests on the fitted dose curve.

Biological target: Thyrotropin receptor (Homo sapiens) (UniProt P16473)
Assay: qHTS assay to identify small molecule antagonists of the thyroid stimulating hormone receptor (TSHR) signaling pathway (AID 1259385); further: nearly all actives have a fitted effect of over 20% in size
Conditions: TSHR-HEK293 cAMP HTRF, TSH-stimulated antagonist mode; series mostly up to 92.4 µM; activity change, negative = inhibition: at the top concentration
Source text: U.S. Tox21 Program National Center for Advancing Translational Sciences [NCATS] NIH Chemical Genomics Center [NCGC] U.S. Environmental Protection Agency [EPA] National Institutes of Environmental Health Sciences [NIEHS] National Toxicology Program [NTP] U.S. Food and Drug Administration [FDA] Tox21 Assay Overview: TSHR is the receptor for thyrotropin (thyroid stimulating hormone or TSH), a member of the glycoprotein hormone family. TSH is released by the anterior pituitary gland and is the main regulator of thyroid gland growth and development. Upon binding circulating thyrotropin, a G-protein signal cascade activates adenylyl cyclase and […] cAMP concentration is increased. cAMP is a key second messenger involved extensively in cellular signal transduction pathways associated with the majority of G-protein coupled receptors (GPCRs). The activation of these GPCRs by neurotransmitters, lipids, nucleotides, peptides and hormones results in the activation or the inhibition of plasma membrane-bound adenylate cyclase through heterotrimeric G-proteins. A cell-based TSHR assay can be used to screen chemical compounds that modulate TSHR either in agonist or antagonist mode.
Tox21 Assay Protocol Summary: TSHR-Hek293 cells were dispensed at 800 cells/4uL/well in 1536-well white plates using a Multidrop dispenser. After the assay plates were incubated at a 37C/5% CO2 incubator for 18 hrs, 23 nL of compounds dissolved in DMSO, positive controls or DMSO only was transferred to the assay plate by a pin tool, followed by 1 ul medium containing Ro20-1724. For the antagonist mode screening, 1 uL of TSH was added on the top of the cell/compound mixtures to achieve a final agonist concentration of 1.5 ng/mL. After 30 min of incubation at room temperature, 2.5 ul/well of cAMP-d2 and 2.5 ul/well of anti-cAMP-cryptate were added respectively into the assay plates using a Flying Reagent Dispenser. The plates were incubated at room temperature for 1 hr. The fluorescence intensity in the plates was measured using an Envision plate reader. Each test compound was measured at 15 concentrations and in triplicates.
On the % scale 0 is the no-effect control and ±100 the full control effect; potency means the concentration at half of the fitted maximal effect.

Sequence of Thyrotropin receptor (Homo sapiens) (P16473 whole entry, looked up): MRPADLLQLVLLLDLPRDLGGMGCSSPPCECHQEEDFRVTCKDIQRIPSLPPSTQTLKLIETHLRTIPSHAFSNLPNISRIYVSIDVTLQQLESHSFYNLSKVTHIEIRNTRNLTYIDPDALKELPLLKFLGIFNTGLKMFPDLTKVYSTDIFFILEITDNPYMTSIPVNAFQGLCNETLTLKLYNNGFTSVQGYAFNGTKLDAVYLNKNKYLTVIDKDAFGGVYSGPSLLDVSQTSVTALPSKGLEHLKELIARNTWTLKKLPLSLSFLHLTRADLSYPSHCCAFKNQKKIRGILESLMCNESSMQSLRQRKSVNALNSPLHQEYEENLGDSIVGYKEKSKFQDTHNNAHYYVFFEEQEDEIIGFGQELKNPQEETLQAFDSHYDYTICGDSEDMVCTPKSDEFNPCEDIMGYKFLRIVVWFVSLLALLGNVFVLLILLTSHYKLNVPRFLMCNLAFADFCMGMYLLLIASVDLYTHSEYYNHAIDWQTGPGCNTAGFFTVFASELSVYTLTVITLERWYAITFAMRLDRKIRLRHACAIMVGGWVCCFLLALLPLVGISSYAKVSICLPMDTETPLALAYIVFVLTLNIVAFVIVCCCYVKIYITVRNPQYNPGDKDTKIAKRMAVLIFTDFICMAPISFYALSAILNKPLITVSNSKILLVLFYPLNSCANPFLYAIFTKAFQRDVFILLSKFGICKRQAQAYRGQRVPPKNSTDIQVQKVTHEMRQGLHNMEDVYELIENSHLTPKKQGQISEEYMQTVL

Structure (SMILES)	activity change, negative = inhibition	Potency
CC(C)=CC1CC(C)CCO1 (stereo not given)	1.8% (inactive)	–
O=C=NCc1cccc(CN=C=O)c1	2.52% [at 19 µM] (inactive)	–
Cc1c(C)n(Cc2ccccc2)c2ccc(C(=O)OCCN(C)C)cc12	-11.3% [at 42.5 µM] (inactive)	–
CCc1ccc(O)c(C(C)(C)C)c1	-4.17% (inactive)	–
Cc1occc1SSc1ccoc1C	-0.631% (inactive)	–
Cc1ccc2ccc3cccc4ccc1c2c34	-1.52% (inactive)	–
O=S(O)O	0.0817% [at 19 µM] (inactive)	–
Clc1cccnc1	0.33% (inactive)	–
C/C=C/CO	-0.316% (inactive)	–
O=C1NCCN1CCN1CCC(c2cn(-c3ccc(F)cc3)c3ccc(Cl)cc23)CC1	–	29.8 µM (active)
Nc1cc(Cl)c([N+](=O)[O-])cc1O	-0.23% (inactive)	–
CCCCCCCCCCCCCC[n+]1ccccc1	6.48% (inactive)	–
CC(NCCC(c1ccccc1)c1ccccc1)c1ccccc1 (stereo not given)	–	29.8 µM (active)
C[Si](C)O[Si](C)C	2.56% (inactive)	–
C=C(C)C(=O)OCCC[Si](Cl)(Cl)Cl	-0.237% (inactive)	–
CC(C)(C)CC(C)(C)c1ccccc1O	9.01% (inactive)	–
C=CC(=O)OCCC#N	6.26% (inactive)	–
CCCCCCCCCCCCCCNCCO	–	23.7 µM (active)
CNC(=S)NN	-0.255% (inactive)	–
O=CC1CC1	5.92% (inactive)	–

Structure (SMILES)	activity change, negative = inhibition	Potency
CCCCCCCC/C=C\CCCCCCCC(=O)OCCOC(=O)CCCCCCC/C=C\CCCCCCCC	4.04% (inactive)	–
C=CC/C=C/C/C=C/C/C=C/C	-0.269% (inactive)	–
C/C=C/C(=O)C1=C(C)CCCC1(C)C	3.98% (inactive)	–
Cc1cccc(C)n1	-0.571% (inactive)	–
OCCCCl	0.657% (inactive)	–
OCCCS	3.24% (inactive)	–
CCOC(=O)C1=C(C)NC(C)=C(C(=O)OCC)C1c1ccccc1/C=C/C(=O)OC(C)(C)C	-5.26% [at 42.5 µM] (inactive)	–
O=C1OC(OC(=O)c2cccnc2Nc2cccc(C(F)(F)F)c2)c2ccccc21 (stereo not given)	-0.831% [at 42.5 µM] (inactive)	–
CCCCCCCC/C=C/CCCOC(C)=O	0.425% (inactive)	–
Oc1c(Br)cc(Br)c2cccnc12	-0.705% [at 42.5 µM] (inactive)	–
CCCCCCCCC(C)=O	1.35% (inactive)	–
CCCCCCCCCCCCOC(=O)c1cc(O)c(O)c(O)c1	–	68.3 µM (active) and inactive
CCN(CC)CCOc1ccc(C(O)(Cc2ccc(Cl)cc2)c2ccc(C)cc2)cc1 (stereo not given)	–	29.8 µM (active)
CCCCCCCCCCCCCCCC	-0.348% (inactive)	–
COc1cccc(OC)c1O	1.16% (inactive)	–
COc1cc(C(=O)NS(=O)(=O)c2ccccc2C)ccc1Cc1cn(C)c2ccc(NC(=O)OC3CCCC3)cc12	-4.02% [at 42.5 µM] (inactive)	–
CC1CNCC(C)O1 (stereo not given)	1.24% (inactive)	–
CCCCCCC(C)OC(=O)COc1nc(F)c(Cl)c(N)c1Cl (stereo not given)	-3.13% (inactive)	–
Clc1nc2ccccc2s1	1.31% (inactive)	–
CCO[Si](C)(C)OCC	-1.99% (inactive)	–
